Anthrax LF inh2 – inhibitors of Bacillus anthracis lethal factor protease. 0.12% of 360,000 active. inhibition, % at 10 µM. AID 588501. P15917. multiplex microsphere protease cleavage assay, LF; note: plate controls were buffer without enzyme for full effect and enzyme alone for no effect
Target sequence (P15917 whole entry, looked up): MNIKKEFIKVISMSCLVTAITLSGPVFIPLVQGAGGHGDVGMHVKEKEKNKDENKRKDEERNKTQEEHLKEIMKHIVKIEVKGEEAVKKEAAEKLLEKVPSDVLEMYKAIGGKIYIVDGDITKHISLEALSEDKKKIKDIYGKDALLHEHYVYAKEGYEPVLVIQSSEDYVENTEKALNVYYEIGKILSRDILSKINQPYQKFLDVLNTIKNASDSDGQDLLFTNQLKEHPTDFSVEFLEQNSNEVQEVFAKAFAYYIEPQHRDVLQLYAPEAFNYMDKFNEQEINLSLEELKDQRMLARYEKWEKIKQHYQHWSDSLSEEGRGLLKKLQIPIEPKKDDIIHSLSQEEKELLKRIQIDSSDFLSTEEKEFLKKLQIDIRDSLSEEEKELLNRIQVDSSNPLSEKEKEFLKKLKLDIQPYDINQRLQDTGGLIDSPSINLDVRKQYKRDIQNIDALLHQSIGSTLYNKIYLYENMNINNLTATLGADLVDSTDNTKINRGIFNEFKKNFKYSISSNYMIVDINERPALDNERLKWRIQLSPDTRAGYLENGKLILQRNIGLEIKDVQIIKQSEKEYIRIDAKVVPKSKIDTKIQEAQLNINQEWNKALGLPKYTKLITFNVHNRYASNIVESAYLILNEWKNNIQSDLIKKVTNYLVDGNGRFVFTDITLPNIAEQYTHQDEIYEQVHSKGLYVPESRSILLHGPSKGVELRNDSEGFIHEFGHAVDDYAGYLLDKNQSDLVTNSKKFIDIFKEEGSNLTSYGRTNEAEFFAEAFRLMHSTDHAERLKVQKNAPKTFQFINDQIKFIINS
Vc quorum ag – inducers of Vibrio cholerae quorum light production without autoinducers. 0.16% of 350,000 active. AID 588436. V. cholerae BH1578 lux reporter, luminescence, 6 h. activation, % at 18.7 µM; in the data active = activation mostly above about 9.7%, no sharp cut-off; inconclusive = no clear call, values can overlap the other calls; inactive = mostly below about 3.7%
MazEF act – activators of E. coli MazEF toxin-antitoxin RNase; 0.32% of 350,000 active; FAM/BHQ RNA-DNA oligo cleavage fluorescence, 5 h; activation, % at 20 µM; P0AE70; AID 504720; in the data active = activation above about 50%
BoNT-F LC inh – blocks Botulinum neurotoxin F light chain protease; Multiplex microsphere protease cleavage assay, flow cytometry; inhibition, % at 10 µM; 0.22% of 360,000 active; AID 588497; in the data active = inhibition above about 35%, passing the limit was not always enough; inconclusive = no clear call, values can overlap the other calls; note: plate controls were buffer without enzyme for full effect and enzyme alone for no effect
BoNT-A LC inh2 – blocks Botulinum neurotoxin A light chain protease. multiplex microsphere protease substrate cleavage, flow cytometry. inhibition, % at 10 µM. 0.17% of 360,000 active. AID 588499; note: plate controls were buffer without enzyme for full effect and enzyme alone for no effect
Autofluor counter – counter-screen for toxin protease inhibitors: compound fluorescence. compound autofluorescence counterscreen, microsphere flow cytometry; hits give high values. fluorescence intensity (concentration not given with the values). 3.1% of 360,000 active; in the data active = fluorescence intensity above about 16000; inconclusive = no clear call, values can overlap the other calls
* marks the source's active call; other numbers are inactive results; i = inactive; ? = inconclusive; nt = no result given. Shown are actives, neighbours in structure and some others; about 3.9% of the full set was active somewhere. Cut-off read from the data, not from the text of the source, unless noted: active = inhibition above about 30%; inconclusive = no clear call, values can overlap the other calls; inactive = below that.

SMILES | Anthrax LF inh2 | Vc quorum ag | MazEF act | BoNT-F LC inh | BoNT-A LC inh2 | Autofluor counter
CCOC(=O)c1c(C)c(C(=O)NCCCOC(C)C)c(C)n1C | -6.5 | -0.1 | 6.2 | 2.4 | 2.4 | 19718*
Cc1nc(-n2ncc(C#N)c2N)c2c3c(sc2n1)CCC3 | 0.7 | -12.5 | 12.5 | 0.6 | 0.1 | 22751*
COc1ccc2[nH]c3nc(SCC(=O)NNC(=O)c4ccc(OC)c(OC)c4)nnc3c2c1 | -1.7 | -1.0 | 4.2 | 0.1 | 0.8 | 21437*
COc1ccc(-c2cn3nc(SCC(=O)NCC4CCCO4)ccc3n2)cc1 (centres undefined) | 2.0 | 1.1 | 16.0 | 7.1 | 2.2 | 5670
CCN(c1cccc(C)c1)S(=O)(=O)c1ccc2c(c1)oc(=O)n2C | -0.2 | 2.1 | 0.5 | -22.1 | -2.5 | 4061
Cc1coc2c1c(C)cc1oc(=O)c(CC(=O)NCC(=O)NCC(=O)O)c(C)c12 | 3.4 | i | -8.3 | -5.4 | -3.8 | 3252
COc1ccc(NC(=O)N2CC(C)OC(C)C2)cc1OC (centres undefined) | -1.8 | 4.6 | 0.5 | -4.4 | -2.1 | 24184*
CSC(=NC#N)N1CCN(c2ccccc2)CC1 | 0.9 | i | 9.4 | -4.3 | ? | 20884*
CCN(CC)CCOc1ncnc2c1oc1ccccc12 | 0.5 | i | 5.8 | 5.4 | ? | 19366*
CCOC(=O)c1cnn(CCOC(=O)c2ccccc2F)c1NC(=O)c1ccccc1F | -11.8 | 3.1 | 0.4 | -38.8 | -6.6 | 6708
O=c1[nH]cnc2sc3c(c12)CCC3 | 1.0 | -2.1 | -18.3 | -5.3 | -0.3 | 4236
CC(C)Cn1c(N)c(/C=N/NC(=O)c2ccc(Cl)cc2)c(=O)n(C)c1=O | -3.3 | -0.3 | -26.5 | -6.3 | -2.7 | 3978
N#CCc1ccc(C(=O)c2ccccc2F)s1 | 1.6 | 25.0* | 12.5 | -3.7 | 1.2 | 2136
O=C(CCN1C(=O)COc2ccccc21)NCCCN1CCc2ccccc2C1 | -3.5 | i | 0.9 | -14.7 | -11.3 | 18721*
Cc1cccc(NS(=O)(=O)c2ccc(C)c(C(=O)NC3CCN(Cc4ccccc4)CC3)c2)c1 | 3.1 | i | -51.5 | 18.3 | 8.9 | 30942*
O=C(Nc1ccccc1)c1ccc(NCCN2C(=O)CCC2=O)c([N+](=O)[O-])c1 | -1.5 | -1.5 | 50.5* | -4.0 | -0.5 | 3328
C1CCC(n2nnnc2CN2CCCC2)CC1 | -0.5 | i | 2.3 | -2.7 | -1.0 | 23839*
COc1cccc(N2CCN(C(=O)C3C4C=CC5(CN(Cc6ccccc6Cl)C(=O)C35)O4)CC2)c1 (centres undefined) | -1.7 | -0.6 | 3.1 | 1.0 | -0.9 | 23129*
COc1ccc(N2CC2c2ccncc2)cc1 (centres undefined) | 3.2 | -1.5 | 1.4 | -5.0 | -0.3 | 3581
CC1(C)CC(=O)C=C(c2cccnc2)C1 | 7.6 | i | 7.6 | -3.6 | -0.6 | 3361
COC(=O)CSc1nnc(-c2ccc(S(=O)(=O)NCc3cccs3)cc2)o1 | -0.3 | -2.0 | 4.4 | 4.4 | 2.3 | 21213*
FC(F)(F)c1cccc(NC(=S)NCC2COc3ccccc3O2)c1 (centres undefined) | 1.3 | i | 3.6 | 2.9 | 0.4 | 1934
CCOC(=O)C1CCCN(C(=O)c2oc3ccccc3c2C)CC1 (centres undefined) | -4.8 | -2.5 | nt | -7.3 | -0.7 | 4176
O=C(Nc1nnc(C2CC2)s1)c1cncc(Br)c1 | nt | -0.4 | 0.6 | nt | nt | nt
O=C(NC1CCCCC1)c1cc([N+](=O)[O-])ccc1N1CCCCC1 | -5.2 | 0.5 | -0.9 | -2.4 | -1.4 | 23223*
SMILES | Anthrax LF inh2 | Vc quorum ag | MazEF act | BoNT-F LC inh | BoNT-A LC inh2 | Autofluor counter
c1ccc2c(NC3CCCC3)nnc(NC3CCCC3)c2c1 | 2.0 | i | 7.8 | -3.7 | 1.9 | 3938
CC(=O)N(C)C1=C(N2CCOCC2)C(=O)c2ccccc2C1=O | -3.4 | 2.7 | -0.1 | -4.5 | -4.5 | 24878*
CC(C)OC(=O)C(C)Nc1n[nH]c(=S)[nH]c1=O (centres undefined) | 2.9 | -0.5 | -11.2 | -0.3 | -1.4 | 4646
CCCC1=C(C(=O)OCC)C(c2cc(Cl)cc(OC)c2OCc2ccccc2)NC(=O)N1 (centres undefined) | -0.4 | -0.2 | 1.8 | 1.7 | 2.4 | 21474*
COCCN(C(=O)CSc1nnc(-c2ccccc2OC)o1)c1c(N)n(CC(C)C)c(=O)[nH]c1=O | 1.9 | i | 0.7 | ? | -2.1 | ?
CCOC(=O)C1(C)CCCN1C(=O)c1cncc(Br)c1 (centres undefined) | -1.8 | 1.2 | nt | -3.7 | -0.6 | 3091
O=C(Nc1ccccc1)N1CCN(c2ccccn2)CC1 | 3.3 | -0.3 | -3.2 | 5.8 | -0.7 | 3348
S=C(NC1CCCCC1)c1ccc2c(c1)OCO2 | -1.7 | -0.2 | 1.6 | 5.1 | 4.6 | 20422*
CC12CCC(O)CC1=CCC1C2CCC2(C)c3[nH]ncc3CC12 (centres undefined) | 2.3 | 5.9 | 1.0 | -8.6 | -0.6 | 4061
O=C(CSc1nnc(-c2ccc(F)cc2)o1)N1CCCC1 | -1.0 | -0.2 | -2.1 | -4.9 | 0.2 | 5371
COc1cc(C2C(=O)N(C3CCCC3)CC(=O)N2Cc2ccco2)ccc1OC(C)C (centres undefined) | -1.5 | -0.4 | -4.0 | 5.3 | 4.9 | 21363*
CC(C)(C)c1cc(C2COC(=O)COCCOCC(=O)OCCOCCO2)cc(C(C)(C)C)c1O (centres undefined) | -1.9 | -0.8 | 10.2 | 5.8 | 0.3 | 3087
COCC(=O)N(Cc1cc2ccc(C)cc2[nH]c1=O)c1ccc(OC)cc1 | -1.7 | -1.2 | -2.3 | 0.7 | ? | 23081*
COc1ccc(NCc2nnc(SCC(=O)c3ccc(C)cc3)o2)cc1 | -3.6 | 1.9 | -1.4 | 5.4 | -0.5 | 4313
CN1C(=O)S/C(=C/c2cccnc2)C1=O | -0.6 | i | 1.4 | -3.7 | -0.1 | 21884*
Cc1ccsc1/C=N/N=C/c1sccc1C | -6.1 | i | 4.2 | 1.5 | -0.7 | 3635
Cc1ccc(CCC(=O)Nc2ccc(Cl)cc2Cl)o1 | -4.8 | 0.8 | -8.8 | -2.8 | -0.5 | 3523
O=C(/C=C/c1ccccc1)N1CCCN(C(=O)/C=C/c2ccccc2)CC1 | -4.3 | -7.1 | 1.0 | -1.7 | 0.2 | 20323*
CN(C)CCNc1oc(-c2cccc(Cl)c2)nc1C#N | 0.6 | i | 5.1 | -4.3 | -4.5 | 20990*
CCn1c(=O)cc(SCC(=O)NCCCN2CCN(c3ccccc3F)CC2)c2ccccc21 | -1.7 | i | -4.8 | -0.8 | -0.7 | 20693*
CC(=O)Oc1ccc(-c2ccc(C(=O)OCC(=O)N(C)CC(=O)Nc3ccccc3Cl)cc2)cc1 | -3.5 | -0.2 | -2.8 | ? | 1.1 | 4270
COc1cc(OC)c(OC)cc1CN1CCN(c2ccccc2OC)CC1 | 0.9 | i | -3.4 | -4.6 | ? | 24136*
COc1ccccc1N1CCN(Cc2ccccc2Cl)CC1 | -8.7 | -1.7 | -0.9 | -6.7 | -3.4 | 23767*

High-throughput results: PubChem, several laboratories
